# Biological target: T1, Thyroid hormone receptor beta (Homo sapiens) (UniProt P10828)
# T1 sequence (whole entry): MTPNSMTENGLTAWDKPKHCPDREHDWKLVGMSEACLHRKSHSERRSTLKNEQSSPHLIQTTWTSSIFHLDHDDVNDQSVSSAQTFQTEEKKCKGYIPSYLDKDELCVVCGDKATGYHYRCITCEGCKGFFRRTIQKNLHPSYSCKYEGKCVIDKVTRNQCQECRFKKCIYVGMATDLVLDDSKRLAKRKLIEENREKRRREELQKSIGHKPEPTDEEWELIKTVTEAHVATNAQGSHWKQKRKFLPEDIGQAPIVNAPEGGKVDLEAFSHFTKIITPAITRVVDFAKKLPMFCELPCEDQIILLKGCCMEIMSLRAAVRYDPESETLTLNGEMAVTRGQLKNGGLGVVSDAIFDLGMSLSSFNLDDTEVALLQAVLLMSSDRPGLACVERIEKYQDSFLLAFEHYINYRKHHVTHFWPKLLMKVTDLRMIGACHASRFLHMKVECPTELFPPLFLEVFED
# Experiment: qHTS Assay for Inhibitors of the Interaction of Thyroid Hormone Receptor and Steroid Receptor Coregulator 2: Probe Summary. [Related pubchem assays (depositor defined):AID1469, AID1479, AID1567, AID1568, AID1570, AID1571, AID1573, AID2444, AID2447, AID2448, AID2449, AID2455, AID2479, AID2487, AID2490, AID2552]; call rule not given here
# Assay type: functional
row,SMILES,Potency
1,CC(OC(=O)c1ccc(S(C)(=O)=O)c([N+](=O)[O-])c1)C(=O)NC1C2CC3CC(C2)CC1C3 (centres undefined),1.4 µM (active)
2,CCC(OC(=O)c1ccc(S(C)(=O)=O)c([N+](=O)[O-])c1)C(=O)NC1C2CC3CC(C2)CC1C3 (centres undefined),1.1 µM (active)
3,CCCC1CCN(C(=O)COC(=O)c2ccc(S(C)(=O)=O)c([N+](=O)[O-])c2)CC1,3.3 µM (active)
4,CC1CCN(C(=O)COC(=O)c2ccc(S(C)(=O)=O)c([N+](=O)[O-])c2)CC1,9.8 µM (active)

# Reference: ChEMBL document CHEMBL1201862, “PubChem BioAssay data set” (2004)
